An excerpt weighted towards active compounds, which were near 1.8% of everything screened.
GSTO1 inh = inhibitors of recombinant GSTO1, primary screen, counter-screen for RBBP9 inhibitor project, biochemical, fluorescence polarization; Glutathione S-transferase omega-1 (Homo sapiens), P78417; activity-based probe fluorescence polarization; inhibition, % at 5.96 µM; 300,000 compounds, 1.1% hits; AID 1974, 2009;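 active = inhibition above the campaign mean inhibition plus 3 SD, cut at about 35% in these data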;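 also: 0% = GSTO1-1 with DMSO and 100% = wells lacking GSTO1-1 enzyme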
Target sequence (P78417 whole entry, looked up): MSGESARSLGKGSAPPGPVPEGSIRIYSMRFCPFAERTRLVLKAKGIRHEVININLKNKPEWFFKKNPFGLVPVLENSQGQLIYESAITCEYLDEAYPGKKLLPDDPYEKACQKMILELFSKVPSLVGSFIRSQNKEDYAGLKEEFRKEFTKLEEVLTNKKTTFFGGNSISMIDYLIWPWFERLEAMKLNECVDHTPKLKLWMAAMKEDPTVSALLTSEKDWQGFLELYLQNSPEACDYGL
Fam108B counter = mouse Fam108B serine hydrolase inhibitors, primary screen, counter-screen for RBBP9 inhibitor project, biochemical, fluorescence polarization; recombinant Fam108B, FP-Rh probe fluorescence polarization; inhibition, % at 9.51 µM; 300,000 compounds, 0.33% hits;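 active = inhibition above the screen mean inhibition plus 3 SD, computed separately per campaign, cut at about 18% in these data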;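 also: inhibitors lower polarization as less probe binds the enzyme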
LYPLA1 inh = LYPLA1 inhibitors, primary screen, counter-screen for PME1 inhibitor project, biochemical, fluorescence polarization, FP-Rh probe ABPP | Acyl-protein thioesterase 1 (Homo sapiens), O75608 | recombinant LYPLA1 | inhibition, % at 5.9 µM | 320,000 compounds, 0.16% hits | AID 2174, 2009;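 active = inhibition above the mean of all tested compounds plus 3 SD, set per campaign, cut at about 14% in these data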;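 also: inhibitors block serine hydrolase probe labeling of LYPLA1 so polarization falls; 0% = enzyme with DMSO and 100% = wells lacking LYPLA1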
Target sequence (O75608 whole entry, looked up): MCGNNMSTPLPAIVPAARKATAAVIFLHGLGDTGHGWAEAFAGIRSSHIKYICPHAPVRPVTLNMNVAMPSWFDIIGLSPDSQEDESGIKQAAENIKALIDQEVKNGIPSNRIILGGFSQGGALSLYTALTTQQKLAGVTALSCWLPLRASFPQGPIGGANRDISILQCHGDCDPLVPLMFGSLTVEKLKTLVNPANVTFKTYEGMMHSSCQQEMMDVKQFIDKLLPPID
PAD4 inh = human PAD4 inhibitors, primary screen, biochemical, fluorescence polarization, 1536-well format | Protein-arginine deiminase type-4 (Homo sapiens), Q9UM07 | recombinant PAD4, RCA probe fluorescence polarization | inhibition, % at 6.36 µM | 330,000 compounds, 0.41% hits | AID 485272, 2010;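 active = percent inhibition above a cutoff equal to the mean of all tested compounds plus 3 SD, cut at about 15% in these data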;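 also: 0% = PAD4 with RCA probe and DMSO and 100% = probe without PAD4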
LYPLA2 inh = LYPLA2 inhibitors, primary screen, counter-screen for PME1 inhibitor project, biochemical, fluorescence polarization, FP-Rh probe ABPP | inhibition, % at 5.9 µM | AID 2177, 2009 | Acyl-protein thioesterase 2 (Homo sapiens), O95372 | 320,000 compounds, 0.38% hits | recombinant LYPLA2;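 active = inhibition above the screen-wide mean plus 3 SD, limit set per campaign, cut at about 26% in these data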;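 also: 0% = LYPLA2 with DMSO and 100% = wells lacking LYPLA2 enzyme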
Target sequence (O95372 whole entry, looked up): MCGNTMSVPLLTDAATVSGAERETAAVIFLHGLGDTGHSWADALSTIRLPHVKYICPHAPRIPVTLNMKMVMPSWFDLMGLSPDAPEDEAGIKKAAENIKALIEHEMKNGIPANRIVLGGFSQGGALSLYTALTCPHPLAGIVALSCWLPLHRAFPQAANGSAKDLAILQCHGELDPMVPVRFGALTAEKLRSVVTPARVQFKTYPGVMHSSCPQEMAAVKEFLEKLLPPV
PME-1 inh = PME-1 inhibitors via competitive probe labeling, primary screen, biochemical, fluorescence polarization, FP-Rh probe, HTS; Protein phosphatase methylesterase 1 (Homo sapiens), Q9Y570; 320,000 compounds, 0.53% hits; AID 2130, 2009; inhibition, % at 5.9 µM; recombinant PME-1;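 active = inhibition above the campaign mean of all compounds plus 3 SD, cut at about 26% in these data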;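 also: competitive labeling of PME-1 active site by serine hydrolase directed probe; 0% = PME-1 with DMSO and 100% = wells lacking PME-1 enzyme; inhibitors block probe labeling so polarization falls and inhibition rises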
LYPLA2 confirm = LYPLA2 inhibitors, retest, confirmation, counter-screen for PME1 inhibitor project, biochemical, fluorescence polarization, FP-Rh probe ABPP. shares compounds with LYPLA2 inh. AID 2232, 2010. 1,100 compounds, 72% hits. inhibition, % at 5.9 µM. recombinant LYPLA2;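 active = mean inhibition across replicates above the hit cutoff set in the primary screen, cut at about 26% in these data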;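 also: blocked labeling of the enzyme by serine hydrolase FP-Rh probe lowers polarization; 0% = enzyme with DMSO and 100% = wells lacking LYPLA2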
LYPLA2 gel ABPP = LYPLA2 inhibitors in proteome, late-stage follow-up, gel-based competitive ABPP, fluorescence, assay provider; rhLYPLA2 in mouse brain proteome, gel ABPP FP-Rh; AID 652029, 2013; inhibition, % at 20 µM; shares compounds with LYPLA2 inh; 150 compounds, 30% hits;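 active = inhibition of LYPLA2 enzyme probe labeling above about 50%, limit read from the data; inactive = inhibition below that limit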;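 also: loss of FP-Rh probe labeling of the LYPLA2 gel band measured as band density; 0% = DMSO only control band and 100% = blank gel background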
* marks the source's active call; other numbers are inactive results; / = not tested or not shown.

SMILES | GSTO1 inh | Fam108B counter | LYPLA1 inh | PAD4 inh | LYPLA2 inh | PME-1 inh | LYPLA2 confirm | others
Cc1nc2ccc(S(=O)(=O)N(C)CC(=O)NCCc3ccccc3)cc2s1 | 4 | 3 | -2 | 1 | 1 | 1 | /
COc1ccccc1NC(=O)NCCN1CCN(c2cccc(Cl)c2)CC1 | 1 | -4 | 6 | -7 | 43* | 5 | 32*
CCn1c(SCC(=O)c2ccc(F)cc2)nnc1-c1ccoc1C | 8 | -2 | 5 | -2 | 35* | -1 | -3
O=C(c1ccco1)N1CCN(C(=S)Nc2ccc(F)c(Cl)c2)CC1 | -2 | 4 | 2 | -7 | 66* | -1 | 68* | LYPLA2 gel ABPP=47
O=c1ccc(-c2ccccc2)nn1Cc1ccc(F)cc1Cl | -2 | 4 | -3 | -2 | 35* | 1 | 34*
Cc1c(NC(=O)Nc2ccccc2[N+](=O)[O-])c(=O)n(-c2ccccc2)n1C | 3 | 0 | -1 | -3 | 1 | 7 | /
COc1cccc(SCC2CSc3nc4ccccc4c(=O)n32)c1 (stereo unspecified) | -4 | 4 | 0 | -2 | -2 | 4 | /
Cc1ccc(Sc2ccc(S(=O)(=O)Nc3ccc(C(=O)O)cc3)cc2)cc1C | / | / | / | -7 | / | / | /
O=C(c1ccc2nsnc2c1)N1CCN(c2ccc([N+](=O)[O-])cc2)CC1 | 3 | 2 | 6 | -6 | 27* | 11 | 22
CCCCCCCCNC(C)C(O)c1ccc(SC(C)C)cc1 (stereo unspecified) | 2 | 6 | 2 | -4 | 40* | 3 | 46*
C(=C\c1nccc2c1[nH]c1ccccc12)/c1ccccc1 | -9 | -2 | -9 | 0 | -17 | -15 | /
O=C1COc2ccc(C(=O)COC(=O)c3ccccc3[N+](=O)[O-])cc2N1 | 7 | 3 | -2 | 0 | 16 | 2 | /
O=C(Nc1ccc(N2CCN(C(=O)c3ccc(Cl)cc3)CC2)cc1)c1ccc2c(c1)OCCO2 | -2 | 1 | 4 | 4 | 58* | 7 | 63* | LYPLA2 gel ABPP=24
Cc1ccc(OCCNC(=O)c2ccc(NC(=O)CC3SC(N4CCCC4)=NC3=O)cc2)cc1 (stereo unspecified) | 11 | 1 | 0 | 4 | 45* | -2 | 40*
O=C1CC(c2ccc(Cl)cc2)CC(O)=C1C=NCc1ccc(Cl)c(Cl)c1 (stereo unspecified) | 2 | 5 | 2 | -4 | 27* | -2 | 58* | LYPLA2 gel ABPP=37
O=C(O)C1=C[C@@H](c2csc3ccccc23)C[C@@H](OCc2ccc(CO)cc2)O1 | 10 | 4 | -1 | -1 | -1 | 1 | /
Fc1ccc(C2=Nn3c(Cc4ccccc4F)nnc3SC2)cc1 | 1 | -3 | 3 | -1 | 28* | 6 | 15
O=C(N/N=C/c1c(O)ccc2ccccc12)c1cccnc1 | 15 | 5 | -5 | -11 | -2 | 10 | /
O=C(Nc1ccccc1Cl)c1c(F)c(F)c(F)c(F)c1F | -4 | 5 | 2 | -1 | -2 | 0 | /
Cc1n[nH]c(C)c1CN(C)C(=O)C1CCC(=O)N(CCc2cccc(F)c2)C1 (stereo unspecified) | 6 | -1 | -3 | 0 | 11 | -6 | /
COc1ccc(NC(=O)c2cc(F)c(F)cc2Cl)cc1Cl | -9 | -1 | 3 | 3 | 28* | 2 | 20
COc1cccc(-c2cc(C(=O)Nc3c(C)nn(Cc4ccccc4C)c3C)no2)c1 | -5 | -1 | 6 | -3 | 45* | -3 | 48*
Cc1c([N+](=O)[O-])cc(C(=O)Nc2ccc(Cc3ccncc3)cc2)cc1[N+](=O)[O-] | -3 | -1 | 2 | -2 | 29* | 7 | 28*
CCCCCCC1CC(CC(=O)Nc2ccc([N+](=O)[O-])cc2)C(=O)O1 (stereo unspecified) | -3 | -5 | 1 | -4 | 34* | 5 | 28*
COc1cc(/C=N/NC(=O)c2cc(C3CC3)[nH]n2)ccc1O | 5 | 3 | 0 | -1 | 7 | 11 | /
SMILES | GSTO1 inh | Fam108B counter | LYPLA1 inh | PAD4 inh | LYPLA2 inh | PME-1 inh | LYPLA2 confirm | others
C/C(=N/NC(N)=S)c1ccc(Br)s1 | -8 | 2 | -4 | 0 | -4 | -2 | /
O=C1c2ccc(Oc3ccc4c(c3)C(=O)N(CCCCO)C4=O)cc2C(=O)N1CCCCO | -1 | -7 | 1 | -5 | 29* | -5 | 35*
COc1ccc(CCNCc2ccc(OCc3ccccc3)cc2)cc1 | 0 | -4 | 1 | -7 | 32* | -1 | 30*
Cc1cc(C)nc(SCC(=O)Nc2ccc(Br)cn2)n1 | 7 | 2 | -5 | -2 | 1 | -3 | /
CN(C(=O)c1ccc(NC(=O)Cc2ccc(NC(=O)C3CCCN(C(=O)C4CCCC4)C3)cc2)cc1)C1CC1 (stereo unspecified) | / | / | 5 | -2 | 57* | 2 | 51* | LYPLA2 gel ABPP=45
COc1ccc(N2CCN(C(=O)c3ccc(N(C)S(=O)(=O)c4ccc(OC)cc4)cc3)CC2)cc1 | 0 | 2 | 3 | 0 | 54* | -1 | 58* | LYPLA2 gel ABPP=36
CC(C)(C)c1ccc(C(=O)N2CCC(C(=O)NC3CCCCCC3)CC2)cc1 | -2 | 0 | 0 | -2 | 48* | 1 | 54* | LYPLA2 gel ABPP=20
CC(C)(C)n1ncc2c(=O)n(CC(=O)N3CCCCCC3)cnc21 | -1 | 1 | 2 | 0 | 29* | 0 | 2
Cc1cc(OCC(=O)Nc2ccc(CN3CCOCC3)cc2)c2c(C)cc(=O)oc2c1 | -6 | 3 | 2 | -8 | 43* | 3 | 48*
O=C1CC(=O)Nc2cc(S(=O)(=O)Nc3cccc(C(F)(F)F)c3)ccc2N1 | 12 | -1 | 3 | 0 | 0 | -5 | /
Cc1ccccc1NC(=O)Cc1nc(COC(=O)c2cccc(O)c2)cs1 | / | / | -6 | 1 | -10 | -5 | /
CN(C)CCCNS(=O)(=O)c1ccc(N2CCN(Cc3ccc4c(c3)OCO4)CC2)c([N+](=O)[O-])c1 | 6 | 0 | -2 | -3 | -2 | 2 | /
CC(C)c1ccc(NC2=NCC(=O)N2Cc2cccs2)cc1 | -2 | 0 | -2 | 0 | 34* | -1 | 26*
